According to PubChem BioAssay (NCATS):
Records with an inconclusive call do not appear. Activity calls are given as the source filed them. Calls come from the whole dose curve; as a rule, active = well fitted inhibition curve with a large enough effect; inconclusive = small, poorly fitted or top-dose-only effect; inactive = no such curve, though single readings can be large or run the other way. Bridge positions count the residues as written; N and C are the ends. Square brackets hold non-standard residues; d marks the D form. Side chains are listed from the residue outwards. Peptide text beside a SMILES is read from it. * marks the point of attachment. Phg(4-OMe) = COc1ccc([C@H](N)C(=O)O)cc1; d(aIle) = CC[C@H](C)[C@@H](N)C(=O)O; d(aThr) = C[C@@H](O)[C@@H](N)C(=O)O; NMeF = CN[C@@H](Cc1ccccc1)C(=O)O; Isobutyryl = CC(C)C(=O)*

Experiment: qHTS for ATAD5 Antagonist screened against the NCATS CANVASS Library (AID 1347370); note: nearly all actives have a fitted effect of over 65% in size
Conditions: HEK293T-ATAD5-luc, 5-FUrd stimulated, luminescence, 16 h; series mostly up to 46.1 µM; activity change, negative = inhibition: at the top concentration
Method in brief: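 HEK293T cells with a stably integrated ATAD5-controlled luciferase reporter were exposed to compounds (11-pt) alongside 10 uM 5-fluorouridine as ATAD5 stabilizer for 16hr at 37C. Viability was read by CellTiter-Fluor fluorescence, then ATAD5 by luminescence.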
% is set by controls: 0 for no effect and ±100 for the full control effect; potency is the fitted concentration of half-maximal effect.

| SMILES | activity change, negative = inhibition | Potency |
| --- | --- | --- |
| CCC(=O)CCCCC[C@@H]1NC(=O)[C@H]2CCCCN2C(=O)[C@H](C(C)C)NC(=O)[C@H](Cc2cn(OC)c3ccccc23)NC1=O | 69.3% (inactive) | – |
| C/C(=C\[C@H](C)C(=O)CCCC1CC(=O)NC(=O)C1)[C@@H]1OC(=O)/C=C/CC/C=C/[C@H](O)[C@@H](O)[C@@H]1C | – | 2.63 µM (active) |
| C/C=C(/C)c1c(Cl)c(O)c(C)c2c1Oc1c(Cl)c(O)c(Cl)c(C)c1C(=O)O2 | -7.4% (inactive) | – |
| C=CC(CCCCC)C1C(=O)NC(=O)C1C(=O)C1C(/C=C/C)C=CC2CC(C(=O)O)CC(C)C21 (centres undefined) | 31.3% (inactive) | – |
| O=c1cc(-c2ccc(O)c(O)c2)oc2cc(O[C@@H]3O[C@H](CO)[C@@H](O)[C@H](O)[C@H]3O)cc(O)c12 | 11.3% (inactive) | – |
| CC[C@H](C)[C@H]1NC(=O)[C@@H](NC(=O)C(C)C)[C@@H](C)OC(=O)[C@H](COC(=O)CNC(C)=O)NC(=O)[C@@H]([C@@H](C)O)NC(=O)[C@H](Cc2ccccc2)N(C)C(=O)[C@H](c2ccc(OC)cc2)NC1=O (Isobutyryl-T[d(aIle)][Phg(4-OMe)][NMeF][d(aThr)]S([Gly-Ac]); ester 1-C) | -14.2% (inactive) | – |
| C[n+]1cc2cc(C(N)=O)[nH]c3c(=N)c(Cl)c(N)c1c23 | 4.16% (inactive) | – |
| C/C1=C/[C@@H](C)[C@H](O)[C@@H](O)/C=C/CC/C=C/C(=O)O[C@@H]1[C@H](C)C(=O)CCCC1CC(=O)NC(=O)C1 | 1.56% (inactive) | – |
| COc1ccc2[nH]c3c(c2c1)CCN1C[C@H]2C[C@@H](OC(=O)c4cc(OC)c(OC)c(OC)c4)[C@H](OC)[C@@H](OC)[C@H]2C[C@H]31 | – | 6.6 µM (active) |
